Data published in PubChem BioAssay AID1159580 (chemical genetic matrix, 2015).
Where “and” joins values, the source holds several entries; their conditions need not be identical. Equal entries are not always repeated. Hit rate of the full screen: of about 5,500 compounds, about 2,000 (36%) were called active. Another 18% or so got no clear call; they are omitted. No stated cut-off is given here; in the data, active means normalized growth mostly below about 0.91 (no sharp cut-off); inconclusive means no clear call, values can overlap the other calls; inactive means mostly above about 0.92. This is one part of the list.

Assay: chemical genetic growth profiling, strain panel (AID 1159580);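 further: tested at 20 µM; growth read once vehicle control cultures reached saturation at 30 °C; 1 = growth at the plate median or of vehicle wells; lower values mean less growth of the strain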
Settings: S. cerevisiae deletion strains, growth OD

Measured: normalized growth

NC(Cc1c[nH]c2ccccc12)C(=O)O (configuration not stated)
inactive: locus YAL013W, strain DEP1, hits give low values 1 | locus YAL021C, strain ccr4, hits give low values 1 | locus YAL026C, strain drs2, hits give low values 1.01 | locus YAL030W, strain snc1, hits give low values 1.02 | locus YBL061C, strain skt5, hits give low values 1.04 | locus YBR009C, strain hhf1, hits give low values 1 | locus YBR021W, strain FUR4, hits give low values 1.01 | locus YBR023C, strain chs3, hits give low values 1.02 | locus YBR171W, strain sec66, hits give low values 1.03 | locus YBR229C, strain ROT2, hits give low values 0.957 | locus YBR231C, strain swc5, hits give low values 1.02 | locus YBR279W, strain paf1, hits give low values 1.02 | locus YCL011C, strain gbp2, hits give low values 1.02 | locus YCL016C, strain dcc1, hits give low values 1.01 | locus YCL029C, strain bik1, hits give low values 0.98 | locus YCL061C, strain MRC1, hits give low values 1.01 | locus YCL069W, strain vba3, hits give low values 1.03 | locus YCR088W, strain abp1, hits give low values 1.02 | locus YDL005C, strain med2, hits give low values 1.03 | locus YDL035C, strain GPR1, hits give low values 1 | locus YDL040C, strain nat1, hits give low values 1.03 | locus YDL074C, strain BRE1, hits give low values 1.02 | locus YDL101C, strain DUN1, hits give low values 0.984 | locus YDL134C, strain PPH21, hits give low values 0.961 | locus YDL185W, strain tfp1, hits give low values 0.986 | locus YDL192W, strain arf1, hits give low values 0.984 | locus YDR001C, strain nth1, hits give low values 1.04 | locus YDR069C, strain doa4, hits give low values 1 | locus YDR101C, strain arx1, hits give low values 0.996 | locus YDR137W, strain rgp1, hits give low values 1.03 | locus YDR150W, strain NUM1, hits give low values 0.965 | locus YDR159W, strain sac3, hits give low values 1.02 | locus YDR162C, strain NBP2, hits give low values 0.998 | locus YDR195W, strain ref2 1.02 | locus YDR297W, strain sur2, hits give low values 1.02 | locus YDR318W, strain mcm21, hits give low values 0.988 | locus YDR334W, strain swr1, hits give low values 1.02 | locus YDR335W, strain msn5, hits give low values 1.03 | locus YDR388W, hits give low values 0.997 | locus YDR392W, strain spt3, hits give low values 0.939 | locus YDR502C, strain sam2, hits give low values 0.997 | locus YEL003W, strain gim4, hits give low values 1.01 | locus YEL037C, strain rad23, hits give low values 1.02 | locus YEL061C, strain CIN8 (second series), hits give low values 1.02 | locus YEL061C, strain CIN8, hits give low values 0.987 | locus YER015W, strain faa2, hits give low values 1.02 | locus YER016W, strain bim1, hits give low values 1.02 | locus YER110C, hits give low values 0.98 | locus YER111C, strain swi4, hits give low values 1.03 | locus YER155C, strain BEM2 (second series), hits give low values 0.997 | locus YER155C, strain BEM2, hits give low values 1.01 | locus YER167W, strain BCK2, hits give low values 1.01 | locus YFR010W, strain ubp6, hits give low values 1.02 | locus YGL078C, strain dbp3, hits give low values 0.982 | locus YGL086W, strain mad1, hits give low values 1.01 | locus YGL167C, strain pmr1, hits give low values 1.02 | locus YGL173C, strain kem1, hits give low values 1.03 | locus YGL227W, strain vid30, hits give low values 1.03 | locus YGL240W, strain doc1, hits give low values 1 | locus YGL248W, strain PDE1, hits give low values 0.991 | locus YGL253W, strain hxk2, hits give low values 1.01 | locus YGR078C, strain PAC10, hits give low values 0.991 | locus YGR135W, strain pre9, hits give low values 0.993 | locus YGR229C, strain SMI1, hits give low values 1 | locus YGR252W, strain gcn5, hits give low values 0.981 | locus YHR013C, strain ard1, hits give low values 1.02 | locus YHR027C, strain rpn1, hits give low values 1.02 | locus YHR030C, strain SLT2, hits give low values 0.988 and 0.966 | locus YHR079C, strain IRE1 (second series), hits give low values 0.989 | locus YHR079C, strain IRE1, hits give low values 0.983 | locus YHR094C, strain hxt1, hits give low values 0.988 | locus YHR129C, strain ARP1, hits give low values 0.993 | locus YHR142W, strain chs7, hits give low values 1.03 | locus YHR200W, strain rpn10, hits give low values 0.995 | locus YIL066C, strain RNR3, hits give low values 0.979 | locus YIL073C, strain SPO22, hits give low values 1 | locus YIL125W, strain kgd1, hits give low values 0.998 | locus YIR030C, strain dcg1, hits give low values 0.992 | locus YJL092W, strain hpr5, hits give low values 1.03 | locus YJL095W, strain BCK1 (second series), hits give low values 1.02 | locus YJL095W, strain BCK1, hits give low values 1.04 and 0.984 | locus YJL115W, strain asf1, hits give low values 1.03 | locus YJL129C, strain trk1, hits give low values 1.02 | locus YJL134W, strain LCB3, hits give low values 0.987 | locus YJL154C, strain vps35, hits give low values 1.02 | locus YJL164C, strain tpk1, hits give low values 1 | locus YJL166W, strain qcr8, hits give low values 1.01 | locus YJL168C, strain set2, hits give low values 0.99 | locus YJL187C, strain SWE1 (second series), hits give low values 0.973 | locus YJL187C, strain SWE1, hits give low values 1.03 | locus YJR043C, strain POL32, hits give low values 1.01 | locus YJR066W, strain TOR1, hits give low values 0.978
